Screens from PubChem BioAssay.
The list is not random: actives were taken first. Their share in the collection is about 3.5%.
HSP90 inh = HSP90 refolding inhibition in rabbit reticulocyte lysate | luciferase refolding luminescence, 3 h | actives 0.91% (n = 290,000) | AID 1789 | inhibition, % at 5.6 µM;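 active means inhibition above the screen-wide mean plus 3 SD, computed separately per campaign, cut at about 16% in these data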;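 further: 0% = DMSO wells and 100% = 60 µM geldanamycin wells; inhibitors lower the luminescence because luciferase stays unfolded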
TWEAK Fn14 block = blocks TWEAK-Fn14 interaction in a reporter cell assay | TWEAK-stimulated Fn14 reporter cells, luciferase luminescence, 8 h | AID 1159606 | inhibition, % at 10 µM | actives 2% (n = 360,000); in the data active means inhibition above about 50%
TROY NFkB inh = TROY signaling inhibition. Q293 LMP1-TROYcd NF-kB luciferase reporter, 4 h. inhibition, % at 10 µM. actives 0.98% (n = 360,000);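 active means compounds whose plate-normalised and pattern-corrected inhibition of the luciferase reporter signal at the single screening dose is 50% or more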
PPC-1+TRAIL kill = PPC-1 cancer cell killing with TRAIL present | AID 1443 | actives 0.41% (n = 220,000) | PPC-1 cells + TRAIL, ATPLite viability luminescence | cell killing (% activity), % at 4 µM or 5 µM;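 active means cell killing above 50% in the first pass at 4 µM, then a duplicate retest at 5 µM averaging 50% or more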;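 further: plate controls were cells with TRAIL plus DMSO for no effect and medium-only wells lacking cells for full effect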
Platelet DG rel = platelet dense granule release activity. human platelet-rich plasma, SFLLRN dense granule ATP release, luminescence. inhibition, %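 (compounds screened at 7.5 µM in platelet-rich plasma)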. actives 0.22% (n = 300,000). AID 1663;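 active means mean replicate score, as percent of positive control, at or above 50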
TRAIL sens C8 = caspase-8 TRAIL sensitization | actives 1% (n = 360,000) | NB7+C8 cells + TRAIL, ATPlite viability luminescence | AID 624354 | inhibition (viability loss, TRAIL sensitization), % at 10 µM;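 active means compounds causing at least 50% loss of cell viability in the single-dose screen, relative to plate controls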
* hit, by the source's call; nt = no result shown.

SMILES	HSP90 inh	TWEAK Fn14 block	TROY NFkB inh	PPC-1+TRAIL kill	Platelet DG rel	TRAIL sens C8
O=C(NCCSc1c[nH]c2ccccc12)c1c(F)cccc1F	4.9	1.0	3.1	14.7	74.5*	-4.4
CC(=O)/C(N=Nc1ccc2c(c1)OCO2)=C(\C)O	-3.7	25.1	-12.1	23.1	15.4	7.9
Nc1cccc2c1C(=O)N(C(=O)/C=C/c1cccc(F)c1)C2=O	-0.6	70.3*	0.2	22.7	-4.0	-1.2
COc1ccc(NC(=O)N2C3CCCC2CC(NC(=O)C2CC2)C3)cc1 (stereo not given)	1.7	77.0*	-1.6	nt	-0.2	10.0
CCOc1cc(/C=C/C(=O)c2ccc(C)cc2)ccc1OCC(=O)N(C)C	-8.3	58.7*	-3.9	13.8	6.8	7.8
Cc1ccc(OCC(=O)c2cc(C)n(-c3ccccc3)c2C)c([N+](=O)[O-])n1	0.9	85.0*	58.5*	-2.4	-5.5	27.6
CC1CCCCC1NC(=O)c1cccc(N2C(=O)C3C4C=CC(C4)C3C2=O)c1 (stereo not given)	-5.8	19.3	9.2	nt	-19.4	-4.6
CN(C)c1ccc(/C=N\NC(=O)c2csnn2)cc1	11.1	71.3*	19.1	34.9	19.4	25.9
CC(C)CN1C(=O)C(=O)N(CC(=O)N(C)CC(=O)Nc2ccc(Cl)c(C(F)(F)F)c2)C1=O	nt	4.2	11.5	nt	nt	5.6
CCC(NC(=O)Nc1nnc(C(F)(F)F)s1)(C(F)(F)F)C(F)(F)F	-0.7	43.5	63.7*	41.2	-7.0	43.7
NS(=O)(=O)c1ccc(CCNC(=O)c2ccc(C#CC3(O)CCCCC3)cc2)cc1	0.5	26.9	56.2*	22.3	2.0	2.6
O=C(c1ccco1)N1CCN(c2nc3ccccc3c(=O)n2-c2ccccc2)CC1	-1.7	-22.1	61.0*	25.1	-9.2	-0.5
COCCC1CCCCN1C(=O)c1cc(COc2ccc(-n3cncn3)cc2)on1 (stereo not given)	-3.2	10.8	14.9	nt	9.1	-8.9
CC1=C(C(=O)N2CCOCC2)CC(CC(=O)NC(c2ccccc2)c2ccccc2)C(=O)N1CCCN1CCCC1=O (stereo not given)	nt	16.7	-25.5	nt	nt	7.3
N/C(=N\OC(=O)c1ccc2ccccc2c1)c1cccc([N+](=O)[O-])c1	0.5	-56.0	-40.6	-7.2	-3.8	1.3
O=C1C=C(c2cccc3c2oc2ccccc23)C[C@@H](c2ccc(F)cc2)C1	nt	-20.4	-20.0	nt	nt	3.4
Cc1cc(C)c(OCC(=O)OCC(=O)N2c3ccccc3CC2C)c(C)c1 (stereo not given)	nt	-21.8	-3.6	nt	-1.4	-25.1
Cc1c(NC(=O)c2cccc(NC(=O)Cc3ccccc3F)c2)c(=O)n(-c2ccccc2)n1C	nt	1.1	-5.8	nt	nt	-14.4
CSc1ncccc1C(=O)Nc1ccc2c(c1)OCCO2	nt	50.2*	2.1	nt	nt	-1.3
c1ccc(OC2CCCCC2N2CCOCC2)cc1 (stereo not given)	nt	-11.4	-6.3	nt	nt	-14.7
C#CCOCCOCCOCCNc1nc(N2CCN(C(=O)[C@H](CCC(=O)O)n3cc(C(N)CC(C)C)nn3)CC2)nc(N2CCN(C(=O)[C@H](CCC(=O)O)n3cc(C(N)CC(C)C)nn3)CC2)n1 (stereo not given in full)	16.6*	17.1	1.6	0.1	1.4	-8.1
COc1ccc(NC(=O)c2ccccc2F)cc1Cl	2.8	-33.0	-50.2	22.8	30.4	5.9
COc1ccc(S(=O)(=O)N2CCCCCC2)cc1NC(=O)Cc1cccc(C(F)(F)F)c1	nt	-1.9	-5.1	nt	nt	6.6
CCN(CC)C(=O)C1=C(C)N(CCC2=CCCCC2)C(=O)C(CC(=O)NCCN2CCOCC2)C1 (stereo not given)	nt	9.9	-1.7	nt	nt	-6.6
CSc1nnc(NC(=O)c2ccc(S(=O)(=O)N(C)C)cc2)s1	4.4	35.8	-40.8	20.7	-1.0	39.5
SMILES	HSP90 inh	TWEAK Fn14 block	TROY NFkB inh	PPC-1+TRAIL kill	Platelet DG rel	TRAIL sens C8
COc1ccc(-n2cc(CNCC3CCOCC3)c(-c3cccc(F)c3)n2)cc1	3.6	84.3*	-41.6	6.7	-0.6	5.3
CCCCc1nc(N2CCN(C(=O)c3ccco3)CC2)c(C#N)c2c1CCCC2	3.0	-7.0	67.7*	nt	7.3	11.1
CCN(CC)c1ccc(C=Nc2ccc(N(C)C)cc2)c(O)c1	4.4	58.0*	-5.1	-0.8	5.6	2.1
COc1ccc(NC(=O)c2ccc(Oc3ncccn3)cc2)cc1	-6.1	1.1	-46.1	2.8	-0.7	10.0
CC(=O)c1cc(F)ccc1OCC(=O)Nc1ccc2c(c1)OCO2	nt	-1.7	-31.2	nt	nt	65.6*
Cc1ccc(/C=C/C(=O)NCCc2ccccc2)o1	5.3	66.9*	1.0	nt	-10.3	-1.9
O=C(O)C1CC=CCC1C(=O)N1CC=C(c2ccccc2)CC1 (stereo not given)	8.9	78.2*	41.9	-2.7	-1.7	-2.8
CCOC(=O)C1CCN(C(=O)CCc2nnc3ccc(NCc4ccco4)nn23)CC1	-5.9	41.7	-13.7	nt	70.4*	2.5
CC(=O)c1ccc(NC(=O)Nc2ccc3c(c2)N(C)C(=O)CS3)cc1	3.3	72.4*	31.5	7.8	2.2	21.5
Cn1nc(C(=O)O)c(=O)n(C)c1=O	nt	-1.1	1.9	nt	nt	1.4
O=C(O)CC(C(=O)O)C(=Cc1ccccc1)c1ccccc1 (stereo not given)	nt	6.8	-5.3	nt	nt	15.2
O=C(/C=C/c1ccc2c(c1)OCCCO2)c1ccc2ccccc2c1O	-3.6	32.7	61.1*	10.9	13.8	5.4
O=C(CN1C(=O)COc2ccccc21)Nc1ccccc1F	-1.5	-0.7	4.6	nt	-1.7	-27.1
C=CCOc1ccccc1CNc1cccc(F)c1	-3.6	2.3	2.6	-12.5	-9.8	-15.8
CCCCCCCC[n+]1cccc2c3ccccc3ccc21	1.3	83.2*	53.7*	44.4	23.3	59.4*
Cc1noc(C)c1COc1ccccc1C(=O)NC(C)c1ccc(F)cc1 (stereo not given)	nt	-5.4	-10.0	nt	nt	10.8
COc1cccc(CNC(=O)COc2ccc(C(=O)c3ccccc3)cc2)c1	1.3	-5.4	5.0	nt	-7.4	5.8
COc1ccc(N2C(N)=NC(N)=NC2(C)C)cc1	0.8	13.2	10.2	9.0	-2.5	82.3*
CCN(CC)c1ccc(/C=C2/C(=O)ON=C2C)cc1	5.9	-5.9	-71.1	17.6	5.1	-6.0
O=c1oc(-c2ccc(Br)cc2)nc2ccccc12	1.3	29.4	-9.3	nt	-4.7	17.3
Nc1nc(Nc2ccccc2)nc2ccccc12	10.9	40.0	-13.1	43.2	59.0*	60.4*
COc1cc(OC)c(NC(=O)c2cc(S(=O)(=O)N3CCOCC3)cn2C)cc1Cl	2.1	-40.9	17.5	nt	69.2*	-4.4
CC1(C)CC(NC(=O)C2CCN(S(=O)(=O)c3cccc(C(F)(F)F)c3)CC2)CC(C)(C)N1	nt	14.0	8.7	nt	nt	4.1
c1ccc(-c2ccc(OCCCn3cncn3)cc2)cc1	2.8	-8.7	-56.2	-7.3	nt	8.6
